# Laboratory results reported in PubChem BioAssay AID624298 (National Center for Advancing Translational Sciences (NCATS), 2012).
# Records with an inconclusive call do not appear. Where a call stands in place of a potency, no number is given. The source made the active and inactive calls. Calls come from the whole dose curve; as a rule, active = well fitted activation curve with a large enough effect; inconclusive = small, poorly fitted or top-dose-only effect; inactive = no such curve, though single readings can be large or run the other way.
# Experiment: Activators of T cell receptors: Hit Validation;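 note: cytokine measured is secreted IL-2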
# In short: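 Readout is IL-2 secretion by HTRF, measured after 48 hr in which primary human leukocytes received compound together with a-CD3 beads as the only TCR stimulus.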
# Potency is the fitted concentration of half-maximal effect.
row,SMILES,Potency
1,CC(=O)NC(CC(=O)O)C(=O)O (configuration not stated),inactive
2,CCN(CC)S(=O)(=O)c1ccc(N2CCN(C)CC2)c(NC(=O)CN2C(=O)NC3(CCCCC3)C2=O)c1,inactive
3,C=CCNC(=S)Nc1ccc2nsnc2c1,inactive
4,COc1ccccc1N1CCN(CCCC(=O)c2ccc(F)cc2)CC1,inactive
5,CC(c1nnc(SCC(=O)c2c(N)n(C3CC3)c(=O)[nH]c2=O)n1-c1ccc(F)cc1)N(C)C (configuration not stated),inactive
6,Cc1cc(C)c(-c2csc(NC(=O)C3=NN(c4ccccc4)C(=O)CC3)n2)c(C)c1,inactive
7,CCCCCCC[C@@H](C/C=C/CCC(=O)N(C)C/C(=C/Cl)C/C(=C\C(=O)N1CC(OC)=CC1=O)OC)OC,0.996 µM (active)
8,CCC(/C=C1\Sc2ccc(OC)cc2N1CCO)=C\c1sc2ccc(OC)cc2[n+]1CCO,9.96 µM (active)
9,COc1ccc(CN(C)C(C)C(=O)N(C)CC(=O)Nc2ccc(C)cc2)cc1F (configuration not stated),inactive
10,CCN1CNC(=S)N(Cc2ccccc2)C1,inactive
11,OC1CCCC1,inactive
12,CCOc1ccc(-c2nnc(-c3snc(-c4ccc(F)cc4)c3N=CN(C)C)o2)cc1,inactive
13,COc1ccccc1N1CCN(C(=O)C2CCN(S(=O)(=O)c3ccccc3F)CC2)CC1,inactive
14,COc1cc(OC)cc(C(=O)Nc2ccc(S(=O)(=O)N3CCOCC3)cc2)c1,inactive
15,COc1ccc(S(=O)(=O)N2CCN(C(=O)CCc3c[nH]c4ccccc34)CC2)cc1,inactive
16,COc1ccccc1CNC(=O)CSc1ccc(Br)cc1,inactive
17,O=C(O)c1ccc(OS(=O)(=O)c2cccc(C(F)(F)F)c2)cc1,inactive
18,CN(C)CCC[C@]1(c2ccc(F)cc2)OCc2cc(C#N)ccc21,inactive
19,CN=c1nc(-c2ccccc2)n(-c2ccccc2)s1,inactive
20,COc1cc(N=c2ssnc2Cl)c(OC)cc1Cl,inactive
21,Cc1ccc(S(=O)(=O)N(C)/N=C/C=C/c2ccccc2)cc1,inactive
22,CCn1nnnc1NC(=O)c1ccc2ccccc2c1,inactive
23,Cc1ncc[nH]1,inactive
24,COc1ccc(NC(=O)COC(=O)CN2C(=O)C3CCCCC3C2=O)cc1OC (configuration not stated),inactive
25,CC(=O)Nc1ccc(C(=O)OCC(=O)N(c2ccccc2)C2CCS(=O)(=O)C2)cc1 (configuration not stated),inactive
26,O=S(=O)(c1ccc(=S)[nH]c1)N1CCCCCC1,inactive
27,COc1ccc(C(=O)/C=C(\C)Nc2ccc(NC(C)=O)cc2)cc1,inactive
